Bioassay records (PubChem BioAssay)
NPC1 prom act – activators of NPC1 promoter; Huh7 NPC1 promoter luciferase reporter, 24 h; actives 2.4% (n = 320,000); Potency, µM (highest dose often 9.22 µM), usual class: activators; note: nearly all actives have a fitted effect of over 60% in size
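Huh7 reporter cells (NPC1 promoter driving luciferase) are dosed with compound for 24 h at 37 °C, 5% CO2; luciferase detection reagent is then added and luminescence measured after 10 min at ambient temperature.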
ELG1 DNA repair – blocks ELG1-dependent DNA repair in HEK293T cells | Potency, µM (titrated, usually from 46.1 µM), most hits filed as inhibitors | actives 2.3% (n = 330,000) | HEK293T ELG1-luciferase reporter, luminescence, 16 h; DNA damage induced by 5-fluorouridine | AID 504467; note: nearly all actives have a fitted effect of over 55% in size
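Luminescence from the luciferase reporter, measured 30 min after ONE-Glo reagent at room temperature, was the read-out. Beforehand, 2,000 cells per well were exposed for 16 hr at 37 °C to 5-fluorouridine together with compound or vehicle.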
SMN2 splice up – SMN2 splice variant enhancement; Potency, µM (doses to about 46.1 µM), hits mostly activators; HEK293 SMN2-luciferase splicing reporter, luminescence, 30-36 h; actives 2.8% (n = 210,000); AID 1458; note: nearly all actives have a fitted effect of over 55% in size
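qHTS luciferase splicing reporter: luminescence rises when SMN2 exon 7 is included in transfected HEK293 cells. Compound exposure lasted 30-36 h at 37C, with 4.5 mM final sodium butyrate as control, followed by a ONE-Glo read.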
ELG1 genotoxic – inducers of genotoxicity in HEK293T ELG1-luciferase cells; HEK293T ELG1-luciferase reporter, luminescence, 16 h; Potency, µM (doses to about 46 µM), hits mostly activators; actives 1.3% (n = 330,000); AID 504466; note: nearly all actives have a fitted effect of over 60% in size
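DMSO vehicle served as control against compound-treated ELG1-luciferase HEK293T cells; exposure lasted 16 hr at 37 °C and 5% CO2, followed by ONE-Glo luminescence detection after 30 min.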
FLuc modulator – firefly luciferase modulation, counter-screen for miR-21 project; P08659; purified FLuc, Km substrates, luminescence inhibition; Potency, µM (titrated, usually from 57.5 µM), most hits filed as inhibitors; actives 6.9% (n = 360,000); AID 588342; note: nearly all actives have a fitted effect of over 55% in size
Target sequence (P08659 whole entry, looked up): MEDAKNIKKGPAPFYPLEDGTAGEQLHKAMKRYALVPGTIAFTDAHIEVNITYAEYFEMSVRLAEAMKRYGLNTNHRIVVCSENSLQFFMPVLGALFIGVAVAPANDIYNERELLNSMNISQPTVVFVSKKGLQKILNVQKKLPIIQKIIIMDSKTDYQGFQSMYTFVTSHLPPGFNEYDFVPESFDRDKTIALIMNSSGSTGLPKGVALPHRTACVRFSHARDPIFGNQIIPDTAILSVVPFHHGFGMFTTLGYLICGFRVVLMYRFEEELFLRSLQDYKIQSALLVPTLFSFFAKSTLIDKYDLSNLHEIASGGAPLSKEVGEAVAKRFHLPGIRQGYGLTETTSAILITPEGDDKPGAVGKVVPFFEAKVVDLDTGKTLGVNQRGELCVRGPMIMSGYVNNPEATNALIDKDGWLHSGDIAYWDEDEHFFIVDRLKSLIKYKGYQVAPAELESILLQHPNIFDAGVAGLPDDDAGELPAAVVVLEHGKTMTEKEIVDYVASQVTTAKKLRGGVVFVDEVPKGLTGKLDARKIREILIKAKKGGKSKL
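Biochemical qHTS of compounds, final roughly 60 µM downward over six points, against 10 nM purified firefly luciferase using Km concentrations of substrates (10 uM D-luciferin, 10 uM ATP) in Tris acetate pH 7.5 buffer; luminescence output.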
Rab9 promoter act – activates the Rab9 promoter. Huh7 Rab9 promoter-luciferase reporter, luminescence, 24 h. actives 2.8% (n = 320,000). Potency, µM (titrated, usually from 9.22 µM), most hits filed as activators; note: nearly all actives have a fitted effect of over 60% in size
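Quantitative HTS format; Huh7 Rab9-luciferase reporter cells (1500/well) receive compound 2 h post-plating, incubate 24 h at 37 °C, then get luciferase reagent for 10 min before luminescence reading.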
Hits are given with their value; n = inactive; u = inconclusive; x = no result given. Shown are actives, neighbours in structure and some others; about 9.3% of the full set was active somewhere. Calls come from the whole dose curve; as a rule, active = well fitted curve in the direction sought with a large enough effect; inconclusive = small, poorly fitted or top-dose-only effect, or another doubt; inactive = no such curve, though single readings can be large; an effect the other way counts as inactive or inconclusive.

SMILES | NPC1 prom act | ELG1 DNA repair | SMN2 splice up | ELG1 genotoxic | FLuc modulator | Rab9 promoter act
O=C(O)CCCc1nc(-c2ccc(Cl)cc2)no1 | n | n | n | n | u | n
COc1ccc(-c2cn(Cc3ccc4ccccc4c3)nn2)cc1 | n | u | x | n | n | n
COC(=O)Cc1c(C)nc2nc(-c3ccccc3)[nH]n2c1=O | n | n | n | n | 17µM | n
CC(=O)OCc1nc2ccccc2s1 | n | u | n | u | 5.36µM | n
Cc1cc(O)c(-c2cc(C(=O)NCc3ccc4c(c3)OCO4)[nH]n2)cc1C | n | n | n | n | n | n
O=C(c1sc2ccccc2c1Cl)N1CCN(c2ccc(F)cc2)CC1 | n | n | n | n | n | n
O=C(OCC(=O)N1CCCc2ccccc21)c1cc(S(=O)(=O)N2CCOCC2)ccc1F | n | n | x | n | n | n
CC1Oc2ccccc2C=C1/C=C1/SC(N2CCOCC2)=NC1=O (centres undefined) | n | u | n | n | 21µM | u
Cc1nc2cnc(Nc3ccccc3)nc2n(C)c1=O | x | x | n | x | x | x
S=C(Nc1ccc2[nH]ccc2c1)NC1CCCCC1 | 2.51µM | u | x | n | 13.5µM | 2.51µM
CCN(Cc1ccccc1)Cc1ccc(OCc2ccccc2)cc1 | n | n | x | n | n | n
CCCOc1ccc(-c2nc(SCC(=O)c3ccc(Cl)cc3)n[nH]2)cc1 | x | x | n | x | n | x
COC(=O)/C=c1/sc2n(c1=O)CCN=2 | n | n | n | n | n | n
O=C(O)c1ccc(Nc2nc3ccccc3n3cnnc23)cc1 | x | x | n | x | 7.57µM | x
Oc1ccc2ccccc2c1/C=N/c1nccs1 | n | n | n | n | n | n
C/C(CC(=O)Nc1ccc(Br)cc1)=N\NC(=O)Cc1csc(N)n1 | n | n | x | n | n | n
Cc1cc(O)ccc1Nc1nc(-c2cccs2)cs1 | u | u | u | 3.3µM | 0.54µM | u
O=C(Nc1ccc(OC(F)(F)F)cc1)c1noc2c1CCCC2 | x | x | 8.9µM | x | u | x
CCn1nnc(NC(=O)c2cccnc2)n1 | n | n | n | n | n | n
CC(=O)Nc1ccc(S(=O)(=O)N2CCN(C(=O)c3ncoc3-c3cccc(F)c3)CC2)cc1 | n | u | x | n | n | n
C[C@H](NC(=O)c1nc[nH]c1C(=O)NCCCCCNC(=O)OC(C)(C)C)C(=O)OC(C)(C)C | n | 5.2µM | x | n | n | n
COC(=O)Cc1[nH]n(-c2nc3ccccc3s2)c(=O)c1C(C)=O | n | u | n | u | 9.5µM | n
CCN(C(=O)CCc1nc(-c2ccc(OC)cc2)no1)c1cc(OC)ccc1OC | n | 16µM | n | n | n | n
Cc1cnc(NC(=O)CSc2nnc(C)n2N)s1 | n | n | n | n | n | n
CCCn1c2c(c(O)c(C(=O)Nc3ccc(OC)cc3)c1=O)CCCC2 | n | n | n | n | n | n
SMILES | NPC1 prom act | ELG1 DNA repair | SMN2 splice up | ELG1 genotoxic | FLuc modulator | Rab9 promoter act
COc1ccc(-c2noc(CCc3ccccc3)n2)cc1 | u | u | n | u | 15µM | u
CCCN1CCC(=O)N([C@H](CSc2ccccc2)CC(C)C)CC1 | 3.2µM | n | x | u | 21µM | 3.2µM
Cc1ccc(-c2nc(N/N=C/c3ccncc3)c3ccccc3n2)cc1 | u | u | n | u | 0.076µM | 2µM
CCOC(=O)C1CCCN(C2=NC(=O)/C(=C/c3ccc(OC)cc3)S2)C1 (centres undefined) | n | n | x | n | n | n
CCCOc1ccc(C(=O)NC(=S)NNC(=O)c2c(-c3ccccc3)noc2C)cc1 | n | 7.3µM | x | n | n | n
Cc1onc(-c2ccccc2)c1-c1csc(COc2ccccc2)n1 | n | u | x | n | n | n
N#Cc1ccc(S(=O)(=O)Nc2ccccc2N2CCOCC2)cc1 | x | n | x | n | x | x
COc1ccc(/C=C2\Sc3ccc(C(=O)NCc4cccnc4)cc3N(C)C2=O)cc1OC | n | 18.3µM | n | n | n | n
CCN(CC)CCCNC(=O)CCC(=O)Nc1ccc2nc(N3CCCCC3)cc(C)c2c1 | n | u | n | n | n | n
COC(=O)c1ccc(NC(=S)Nc2ccccn2)cc1 | 2.82µM | u | 11.2µM | u | u | 1.78µM
COc1cc(NC(=O)c2cc3cccc(OC)c3o2)cc(C(=O)Nc2cccc(C(F)(F)F)c2)c1 | n | 12µM | x | n | u | n
NC(=O)CCCn1c(C(=O)c2cc(Cl)c(N)c(Cl)c2)c2ccc(C(F)(F)F)cc2[n+]1[O-] | n | n | x | n | n | n
COc1cccc(NC(=O)c2ccccc2)c1 | 2.8µM | u | x | u | 11µM | 1.8µM
COc1cccc(CC2(CO)CCCN(Cc3ccc(-c4ccco4)cc3)C2)c1 (centres undefined) | n | n | x | n | n | n
O=C(NC(=S)Nc1ccc(N2CCOCC2)cc1)c1cccs1 | u | u | x | n | 24µM | 0.79µM
COc1ccc(-n2nc([N+](=O)[O-])c(=NCc3ccco3)n2O)cc1 | 3.5µM | u | x | u | u | 1.4µM
Cc1ccc(NC(=O)c2c(NC(=O)c3ccc(F)cc3)sc3c2CCCC3)cc1C | x | x | n | x | u | x
CCOc1ccc(NS(=O)(=O)c2ccc(C(=O)NCC(c3cccs3)N3CCOCC3)cc2)cc1 (centres undefined) | n | n | x | n | n | n
Cc1ccc(S(=O)(=O)N2CCOCC2)cc1C(=O)NCc1cccnc1 | n | n | n | n | n | n
Cc1ccc(S(=O)(=O)N2CCCCC2)cc1NC(=O)CCN1C(=O)C2CC=CCC2C1=O (centres undefined) | n | n | x | n | n | n
COc1cc(/C=N/NC(=O)c2ccc3c(c2)OCO3)ccc1O | n | u | x | u | 17µM | n
CN=c1sc(C(=O)Nc2ccccc2)c(C)n1C | n | n | n | n | n | n
CCn1c(C)c(Br)c(=O)c(C(=O)OC)c1-c1ccc(Cl)cc1 | n | n | x | n | n | n
COC(=O)CCC(=O)c1oc2ccc(OC)cc2c1N | 2.5µM | u | u | 3.7µM | 3.4µM | 4.5µM
CSc1ccc(/C=C(\C#N)C(=O)NC2CCCCC2C)cc1 (centres undefined) | n | n | n | n | u | n
COc1cc(C(=O)Oc2ccccc2/C=N/NC(=O)c2ccc(Cl)cc2)cc(OC)c1OC | n | n | n | u | 6.7µM | n
CCCSc1nc(C)cc(C)c1S(=O)(=O)c1ccccc1C | n | n | n | n | n | n
CCCCOc1ccc(C(=O)N/C(=C/C=C/c2ccccc2)C(=O)O)cc1 | n | n | n | n | 15µM | n
